An excerpt weighted towards active compounds, which were near 4.8% of everything screened.
MPTP inh = permeability transition pore inhibition; hit rate 1.4% among 360,000; inhibition, % at 10 µM; isolated mouse mitochondria, Ca2+ swelling absorbance, 30 min;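 active = inhibition of 50% or more, scaled per plate between neutral and stimulator controls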
Mdm2 MdmX PPI = disrupts the human Mdm2-MdmX interaction. SaOS-2 split-luciferase Mdm2/MdmX complementation, luminescence. inhibition, % at 8 µM. hit rate 3% among 330,000;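 active = inhibition of at least 50% at 8 µM in the primary screen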
Target sequence (O15151 whole entry, looked up): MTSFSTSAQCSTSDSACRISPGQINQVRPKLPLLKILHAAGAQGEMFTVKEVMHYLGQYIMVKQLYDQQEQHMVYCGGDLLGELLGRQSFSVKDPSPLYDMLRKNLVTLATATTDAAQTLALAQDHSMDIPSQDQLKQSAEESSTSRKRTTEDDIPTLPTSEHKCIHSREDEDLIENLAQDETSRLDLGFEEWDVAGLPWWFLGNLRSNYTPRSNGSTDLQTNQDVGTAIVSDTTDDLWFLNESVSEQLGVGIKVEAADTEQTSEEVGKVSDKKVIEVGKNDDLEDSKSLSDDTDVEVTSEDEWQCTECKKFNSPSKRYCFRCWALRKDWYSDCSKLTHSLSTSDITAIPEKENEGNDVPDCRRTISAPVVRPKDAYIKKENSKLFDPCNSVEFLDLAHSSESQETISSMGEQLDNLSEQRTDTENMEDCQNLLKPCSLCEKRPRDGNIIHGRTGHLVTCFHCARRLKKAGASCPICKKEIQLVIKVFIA
Target sequence (Q00987 whole entry, looked up): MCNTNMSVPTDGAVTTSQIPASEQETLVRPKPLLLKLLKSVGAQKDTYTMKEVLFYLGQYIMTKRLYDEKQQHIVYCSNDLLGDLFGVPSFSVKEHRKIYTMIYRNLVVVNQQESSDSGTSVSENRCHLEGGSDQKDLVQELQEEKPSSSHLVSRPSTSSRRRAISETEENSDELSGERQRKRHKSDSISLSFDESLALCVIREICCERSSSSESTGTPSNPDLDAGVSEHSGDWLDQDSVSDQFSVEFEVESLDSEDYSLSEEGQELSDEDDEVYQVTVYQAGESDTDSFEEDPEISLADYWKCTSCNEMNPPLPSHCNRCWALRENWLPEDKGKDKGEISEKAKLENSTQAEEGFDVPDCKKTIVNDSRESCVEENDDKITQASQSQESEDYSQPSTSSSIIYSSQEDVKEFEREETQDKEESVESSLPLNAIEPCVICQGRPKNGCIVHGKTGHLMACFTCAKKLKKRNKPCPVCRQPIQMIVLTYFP
Beta cell apopt = beta cell apoptosis inhibition; INS-1E cytokine-induced death, ATP luminescence, 48 h; percent of positive-control rescue, neutral wells zero; protection from apoptosis, % (concentration not given with the values); hit rate 0.8% among 300,000; AID 435005;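 active = Every replicate reaches about 75%, or at least half do and their mean reaches it too, limit read from the data; inconclusive = At least half of replicates reach the limit but their mean does not; inactive = Under half of replicates reach the limit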;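 also: higher means more ATP so stronger rescue from cytokine killing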
Calb FLC = C. albicans growth modulation with fluconazole. growth inhibition, % (test concentration not listed). hit rate 0.57% among 300,000. C. albicans CaCi-2 (fluconazole-resistant clinical isolate) + fluconazole, Alamar Blue growth, 48 h;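 active = growth inhibition above about 58% in most replicates, limit read from the data, passing the limit was not always enough; inconclusive = exactly half the replicates above a set limit; inactive = most replicates below a set limit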;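 also: all wells also contain fluconazole at 8 µg/ml as a sub-toxic cotreatment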
CSC inhib = cancer stem cell inhibition. hit rate 1.1% among 300,000. AID 2717. cancer stem cell-like cells viability, luminescence. inhibition, % at 7.5 µM; in the data active = inhibition above about 75%; inconclusive = no clear call, values can overlap the other calls; tested in HMLE shEcad cells
Hits are given with their value; 0 = inactive; ? = inconclusive; - = no result shown.

SMILES	MPTP inh	Mdm2 MdmX PPI	Beta cell apopt	Calb FLC	CSC inhib
C#CCOCCOCCOCCNc1nc(N2CCOCC2)nc(N2CCN(C(=O)CCCCCCCCCCNC(=O)[C@@H]([C@H](C)CC)n3cc(CCCCCN)nn3)CC2)n1	0	0	0	-	0
O=C(Nc1ccc(S(=O)(=O)N2CCCCC2)cc1)c1ccc(CN2CCc3ccccc3C2)cc1	0	0	106.7	0	0
O=C(COc1ccccc1)Nc1nnc(-c2ccc3c(c2)CCCC3)o1	0	0	0	81.5	0
c1ccc2c(c1)ncn2-c1ccc(-c2ccnc3ncnn23)cc1	0	0	0	0	0
O=C(c1ccc(C#CC2(O)CCCCC2)cc1)N1CCN(Cc2ccccc2)CC1	0	0	0	0	0
CC1(C(=O)NS(=O)(=O)C2CC2)CCN(C(=O)c2cc(F)cc(F)c2)C1 (stereo unspecified)	0	-	-	-	-
O=C(CCC(=O)c1ccccc1)Nc1ccccc1OC(F)F	0	0	0	0	0
CC12CCC(C(=O)NNc3ccc([N+](=O)[O-])cc3)(CC1=O)C2(C)C (stereo unspecified)	0	0	0	120.7	0
COCCn1c(=N)c(C(=O)NCCc2ccc(OC)cc2)cc2c(=O)n3cccc(C)c3nc21	0	0	0	0	0
O=C(/C=C\c1ccc(-c2cccc([N+](=O)[O-])c2)o1)N1CCOCC1	0	0	0	97	0
S=C(NNc1cccc(Cl)c1)NC1CCCCC1	0	0	0	0	0
Cc1cc(C)c2c(n1)SCC(=O)N2CC(=O)Nc1ccccc1Cl	0	0	0	0	-
CCN(CC)c1ccc(N=C2C(=O)Nc3ccccc32)cc1	0	0	87.1	0	0
O=C(NCc1cccnc1)c1ccc(-c2cc3ccccc3oc2=O)cc1	0	0	101.2	0	0
Cc1ccc(S(=O)(=O)N2CCN(C(=O)COc3ccc(NC(=O)c4ccco4)cc3)CC2)cc1	0	0	0	0	93.6
Cc1[nH]c2ccccc2c1CC#N	0	0	0	0	0
CC1=CN2C(c3cccc([N+](=O)[O-])c3)=NON(c3ccc(C)cn3)C2C=C1 (stereo unspecified)	0	-	-	-	-
Cc1ccc(C(=O)c2oc3nc(C)cc(C)c3c2N)cc1	0	0	0	120.7	0
Cc1cnc(C(=O)OC(C)C(=O)NC2CCCc3ccccc32)cn1 (stereo unspecified)	0	0	0	0	-
CCN(CC)C(=O)C1=C(C)N(CCC2=CCCCC2)C(=O)C(CC(=O)NCc2ccco2)C1 (stereo unspecified)	0	-	-	-	-
COc1ccc(NC(=O)N2CCCC(c3nc(-c4ccc(C(C)C)cc4)no3)C2)cc1 (stereo unspecified)	0	0	0	0	96
COc1ccc(N/N=C(/C(C)=O)N2CCCc3ccccc32)cc1	0	0	0	0	88.4
CCOC(=O)C(=Cc1cc(=O)c(OC)co1)C(=O)OCC	0	-	-	94	-
Cc1ccc(-c2nnc(NC(=O)c3ccc([N+](=O)[O-])o3)o2)c(C)c1	0	0	0	85	0
COc1ccc(NC(=O)c2cc(C3CCCCN3S(=O)(=O)c3cn(C)cn3)on2)c(C)c1 (stereo unspecified)	0	-	-	-	-
SMILES	MPTP inh	Mdm2 MdmX PPI	Beta cell apopt	Calb FLC	CSC inhib
CC(C)c1ccc(NC(=O)Cn2c(=O)oc3cccnc32)cc1	0	0	0	0	0
O=C(O)c1ccc(N=NNc2cccc([N+](=O)[O-])c2)cc1	0	0	0	0	0
CCOC(=O)C1(Cc2cccc(F)c2)CCN(CC(O)CO)CC1 (stereo unspecified)	0	0	0	0	0
Cc1ccc(S(=O)(=O)N2CCCN(C(=O)c3ccc(-n4nccc4C)cc3)CC2)cc1	0	0	-	-	-
O=C(NCc1cccnc1)c1ccc([N+](=O)[O-])cc1	0	0	103.3	0	0
O=C(O)c1ccccc1-c1ccccc1C(=O)Nc1cccc(-c2nc3ccccc3o2)c1	0	0	0	89	0
O=C1C(Cl)=C(Nc2ccc3cn[nH]c3c2)C(=O)c2ccccc21	0	-	110.3	0	108.6
COCCNC(=O)NC12CC3CC(CC(C3)C1)C2	0	0	0	94.5	0
Cc1ccc(S(=O)(=O)Nc2ccc(O)c(Sc3ncn[nH]3)c2)cc1	0	0	-	0	0
O=C(O)c1cnc(-c2ccccc2)nc1Sc1ccccc1Cl	0	0	0	96	0
CCOC(=O)c1sc(Nc2nc3c(OC)cccc3s2)nc1C	0	0	0	78.3	0
CCc1nc2c(OCc3ccc(Cl)cc3Cl)cccn2c1N(C)C(C)=O	0	-	-	-	-
CC(=O)OCCCNc1cc(Sc2ccc(Cl)cc2)c2nonc2c1[N+](=O)[O-]	0	-	0	0	81.0
O=C(NCc1ccncc1)Nc1cccc(Cl)c1	0	0	0	0	0
CCOc1cc(C2NN=C(c3ccc(C)cc3)S2)ccc1O (stereo unspecified)	0	-	0	-	105.2
CN(C)CCNC(=O)/C(=C/c1ccc(-c2cccc([N+](=O)[O-])c2)o1)NC(=O)c1ccccc1	0	0	0	0	0
CCCCCNC(=O)C(c1ccc(C(F)(F)F)cc1)n1c(=O)c(-c2ccco2)nc2ccccc21 (stereo unspecified)	0	-	-	-	-
Cc1ccc(C2C(C#N)=C(N)Oc3cc(N)ccc32)cc1 (stereo unspecified)	0	0	0	0	0
Cc1noc(/C=C/N(C)C)c1S(=O)(=O)N1CCN(c2ccccc2)CC1	0	0	0	0	-
COc1ccc(Cl)cc1NC(=O)C(OC)c1ccccc1 (stereo unspecified)	0	0	0	0	0
CCCCNc1c(-c2ccc(-c3cccc(Cl)c3)cc2)nc2ccccn12	0	0	110	0	97
CC(C)c1ccc(C2=C(O)c3ccccc3C(=O)C2=O)cc1	0	0	0	99.2	0
Cc1cc(N/N=C/c2ccc(O)c(C)c2O)nc(-c2ccccc2O)n1	0	-	0	0	112.9
CC(=O)c1ccccc1OCCOCCOc1ccccc1C(C)=O	0	0	108	0	0
CC(C)=CCOc1ccc([C@@H]2COc3c(ccc4c3C=CC(C)(C)O4)C2)c(O)c1	0	0	0	0	102
SMILES	MPTP inh	Mdm2 MdmX PPI	Beta cell apopt	Calb FLC	CSC inhib
COc1ccc(C(=O)NC(=S)NCc2ccco2)cc1	0	0	0	0	0
C/C(=N\NC(=O)c1cc(C2CC2)nc2ccccc12)c1ccc(C)s1	0	0	0	0	0
CCN(Cc1ccccc1)S(=O)(=O)c1ccc(C(=O)Nc2nnc(-c3ccccc3OC)o2)cc1	0	0	0	82.7	0
CCOC(=O)c1ccccc1NC(=O)COc1cc(=O)n(CC)c2ccccc12	0	0	0	0	-
Cc1nn(-c2ccccc2)c(C)c1C(=O)Nc1nnc(-c2ccco2)o1	0	0	0	84.0	0
CC1(C)N=C(N)N=C(N)N1c1ccc(OCCCOc2ccccc2)c(Cl)c1	0	-	103	0	85
CO/N=C/c1ccc(N2CCCC2)c([N+](=O)[O-])c1	0	0	0	0	0

Compound activity as filed in PubChem BioAssay.
